# Several values for one entry are separate records, joined by “and”; a condition that tells them apart may be missing. Equal values may be shown once. The campaign covered roughly 420,000 compounds. About 64,000 (15%) were called active. Roughly 27% stayed inconclusive and do not appear here. Calls follow the shape of the dose curve; as a rule, active = well fitted inhibition curve with a large enough effect; inconclusive = small, poorly fitted or top-dose-only effect; inactive = flat fitted curve, though single readings scatter. Only a sample is shown.
# Assay: qHTS for Inhibitors of human tyrosyl-DNA phosphodiesterase 1 (TDP1): qHTS in cells in absence of CPT; also: nearly all actives have a fitted effect of over 55% in size
# Details: DT40 Tdp1-/- hTDP1 cells, no CPT, ATP luminescence, 48 h; activity change, negative = growth inhibition: at 46.2 µM (top of the series)
# How it was run: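 Chicken DT40 Tdp1-/- cells stably complemented with human TDP1 were seeded at 400 cells/well with DMSO in place of 20 nM camptothecin. After compound pinning, cells grew at least 48 hr at 37 °C; viability read by CellTiter-Glo luminescence.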
# % is scaled to controls: 0 for no effect and ±100 for the full control effect; potency is read from the fitted curve at half-maximal effect.
Compound,"activity change, negative = growth inhibition",Potency
O=C(CSCc1ccccc1)Nc1ccccc1,-7.06% (inactive),–
CCOC(=O)c1[nH]cnc1C(=O)Nc1ccccc1C,-3.94% (inactive),–
COCCN(Cc1cc2cc3c(cc2nc1Cl)OCO3)C(=O)c1cccc(C)c1,–,16.4 µM (active)
Cc1ccc(C)c(NS(=O)(=O)c2c(C)[nH]c(C)c2C(=O)N2CCCCC2)c1,-1.44% (inactive),–
CC(C)(C)n1nnnc1C(c1ccc2ncccc2c1)N1CCSCC1 (configuration not stated),-4.42% (inactive),–
O=C(COc1ccccc1)NCc1ccc2c(c1)OCO2,-28.8% (inactive),–
O=C(CCS(=O)(=O)c1ccccc1)N(Cc1cccnc1)c1nc2c(F)cccc2s1,–,2.31 µM (active)
Brc1cccc(-c2nnn3c2nc(NC2CCCCC2)c2ccccc23)c1,-26.7% (inactive),–
Cc1ccc(S(=O)(=O)NNC(=O)Nc2cccc3ccccc23)cc1,-108% (inactive),–
CCNCCC(=O)N1c2ccccc2Sc2ccc(NC(=O)OCC)cc21,–,13 µM (active)
O=C(Nc1ccc2ccccc2c1)/C(=C\c1ccc2c(c1)OCO2)NC(=O)c1ccco1,-4.08% (inactive),–
Cc1cc(C(=O)OCC(=O)c2c(N)n(C)c(=O)n(C)c2=O)c(C)o1,-4.19% (inactive),–
CC1CCN(C(=O)COC(=O)c2cc(S(=O)(=O)N3CCOCC3)ccc2Cl)CC1,-25.4% (inactive),–
O=c1c2ccccc2ncn1/N=C/c1ccccc1,-4.26% (inactive),–
NC(=S)c1ccc(C(N)=S)o1,-1.35% (inactive),–
CCOC(=O)c1cc2cc3ccccc3cc2oc1=O,3.19% (inactive),–
CN1CCN(S(=O)(=O)c2cccc(C(=O)Nc3sccc3C#N)c2)CC1,2.02% (inactive),–
Nc1c(Cl)cc(-c2csc(N3CCCC3c3nc4cc(Cl)c(Cl)cc4n3CCOCCO)n2)cc1Cl (configuration not stated),-7.82% (inactive),–
CC1(C)Oc2ccc(C(=O)N3CCOCC3)cc2N(CC(=O)Nc2ccccc2)C1=O,-9.51% (inactive),–
CCOC(=O)N1CCN(C(=O)C2CCN(S(=O)(=O)c3cc(Cl)ccc3OCC)CC2)CC1,-13.3% (inactive),–
CCc1noc(C)c1C(=O)N1CCN(S(=O)(=O)c2cccc(C(F)(F)F)c2)CC1,-1.34% (inactive),–
CCCN1Cc2cccc(C(=O)NCc3ccccc3)c2C1=O,-3.84% (inactive),–

Compound,"activity change, negative = growth inhibition",Potency
COc1ccc(S(=O)(=O)N2CCOCC2)cc1NC(=O)COc1ccccc1,-24.6% (inactive),–
COc1cc(N2C(=O)CC3(CCCC3)CC2=O)cc(OC)c1OC,2.17% (inactive),–
c1csc(-c2nc(-c3ccncc3)no2)c1,-17.5% (inactive),–
Cn1cc(CCC(=O)N2CCCC(C(=O)c3ccc(C(C)(C)C)cc3)C2)cn1 (configuration not stated),–,20.6 µM (active)
O=C(CN1C(=O)CCn2nc(-c3ccccc3)cc21)NCc1ccccc1,-14% (inactive),–
C=CCNCCCCOc1ccccc1,-3.33% (inactive),–
COc1ccc(/C=N/NS(=O)(=O)c2ccc(NC(C)=O)cc2)cc1,2.6% (inactive),–
O=c1c2ccccc2ncn1CCc1ccncc1,1.84% (inactive),–
COc1cccc(C(c2c(O)cc(C)n(Cc3ccco3)c2=O)N2CCN(c3ccccc3)CC2)c1 (configuration not stated),-20% (inactive),–
CC(C)(C)CC(C)(C)NCC(O)COCCOc1ccc(Br)cc1 (configuration not stated),–,2.31 µM (active)
CCOc1cc2[nH]c(=S)n(Cc3ccc(C(=O)N4CCN(C)CC4)cc3)c(=O)c2cc1OCC,–,16.4 µM (active)
CN(Cc1ccco1)c1cc(-c2ccccc2C(F)(F)F)ncn1,-21.6% (inactive),–
Cc1nc2ccccc2c(C(=O)O)c1-c1ccccn1,14.2% (inactive),–
Cc1cc(-c2ccc(C)c(S(=O)(=O)Nc3ccc(S(N)(=O)=O)cc3)c2)on1,1.72% (inactive),–
O=C(Nc1cccc(F)c1)[C@@H]1CCCN1,7.69% (inactive),–
Cc1ccc(S(=O)(=O)NCC(C)NS(C)(=O)=O)cc1 (configuration not stated),-8.89% (inactive),–
COc1ccccc1-c1nnc(-c2ccc(F)cc2)o1,-26.4% (inactive),–
COc1cc(/C=N/Nc2nn3cnnc3c3ccccc23)cc(OC)c1OC,–,16.4 µM (active)
O=c1[nH]snc1-c1c(Cl)cccc1Cl,2.16% (inactive),–
COc1ccc(CCNC(=O)C(=O)NCc2ccccc2C)cc1OC,6.43% (inactive),–
O=C(NCc1ccncc1)C1CCN(C(=O)c2cccc(Cl)c2)CC1,-8.32% (inactive),–
O=c1ccc2cc(S(=O)(=O)NCCCc3ccccc3)ccc2[nH]1,2.3% (inactive),–

Compound,"activity change, negative = growth inhibition",Potency
C#CCOCCOCCOCCNc1nc(N2CCN(C(=O)Cn3cc(CCO)nn3)CC2)nc(N2CCN(C(=O)[C@H](CCCCN)n3cc(CCCC)nn3)CC2)n1,-0.177% (inactive),–
C[C@H](O)[C@@H]1C(=O)N2CCc3ccc(N4CCOCC4)cc3[C@@H]2C[C@@H]1N(C)C(=O)C(C)(C)C,0.412% (inactive),–
Cc1cccc(/C(N)=N/OC(=O)c2ccccc2Cl)c1,-18.2% (inactive),–
O=CN1CCN(C(=O)c2ccc(Br)o2)CC1,7.18% (inactive),–
O=C(NCC(c1ccc(Cl)cc1)N1CCOCC1)c1ccccc1F (configuration not stated),–,13 µM (active)
Cc1ccc(SCC(=O)NNC(=O)c2ccc(S(C)(=O)=O)cc2)cc1,-6.08% (inactive),–
CC(=O)c1ccc2c(c1)c1ccccc1n2CC(C)C,-9.08% (inactive),–
CCCN(C(=O)CSc1nnnn1C)c1c(N)n(Cc2ccccc2)c(=O)[nH]c1=O,-8.42% (inactive),–
Fc1ccc(-c2ccc(NCCN3CCOCC3)nn2)cc1,0.015% (inactive),–
COc1ccc(NC(=O)CS(=O)(=O)c2ccccc2)cc1,9.07% (inactive),–
COc1ccc(/C=N/n2c(C)cc(C)cc2=O)cc1,-9.69% (inactive),–
O=C(NC1(C(F)(F)F)N=C2SCCN2C1=O)c1ccco1 (configuration not stated),-16.8% (inactive),–
CC(NC(=O)Nc1ccccc1)C(c1cccs1)N1CCN(c2ccccc2)CC1 (configuration not stated),–,23.1 µM (active)
Cc1ccccc1Nc1nc(N)nc(COC(=O)CCC(=O)c2ccc(F)cc2)n1,-24% (inactive),–
CC1c2nc3ccccc3n2C(CC(=O)NCCCN2CCOCC2)C(=O)N1Cc1ccccc1 (configuration not stated),-13.8% (inactive),–
CCCn1c(=S)[nH]c2ccc(C(F)(F)F)cc21,-22.6% (inactive),–
CCn1c(=S)sc2c(=O)n(CC(=O)Nc3ccc(OC)cc3)c(C)nc21,8.25% (inactive),–
O=C(O)CSCc1ccc(C(=O)O)o1,11.8% (inactive),–
CCCOc1cccc(C(=O)Nc2cccc(NC(=O)c3ccc(C(C)(C)C)cc3)c2)c1,–,29.1 µM (active)
CSCCC(NC(=O)c1ccccc1)C(=O)N1CCN(Cc2ccc(Cl)cc2)CC1 (configuration not stated),–,10.3 µM (active)
CCN1CCN(C(=O)c2ccc(CN(c3ccc(C)c(C)c3)S(C)(=O)=O)cc2)CC1,-25.9% (inactive),–
CSCCC(NS(=O)(=O)c1ccc(C)cc1)C(=O)NCCc1c[nH]c2ccccc12 (configuration not stated),–,inactive

Compound,"activity change, negative = growth inhibition",Potency
COc1cccc(CNC(=O)CSc2c3c(nc4cc(Cl)ccc24)CCCC3)c1,–,14.6 µM (active)
O=C1CCCc2c1[nH]c1ccc(Br)cc21,-12.7% (inactive),–
O=C(NNc1cc(Cl)ccc1Cl)c1cccnc1Cl,-2.92% (inactive),–
CC[C@]12c3[nH]c4ccc(OC)cc4c3CCN1C(=O)C(CC(=O)NCCN1CCOCC1)C[C@@H]2C(=O)N1CCN(C(=O)C2CC2)CC1 (some centres not stated),-4.6% (inactive),–
Cc1ccc(-c2cc(C(=O)N/N=C/C=C/c3ccccc3)n[nH]2)o1,-12.2% (inactive),–
COc1cc2nc(SCC(=O)Nc3ccccc3F)n3nc(-c4ccccc4)nc3c2cc1OC,0.878% (inactive),–
Cc1ccccc1NC(=O)CSC(=O)c1ccccc1,-114% (inactive),–
CCOc1ccccc1CNC(=O)c1ccc2c(c1)nc1n2CCC(C)C1 (configuration not stated),-5.23% (inactive),–
Cc1ccsc1CNn1cnnc1SCc1ccccc1F,-16.7% (inactive),–
COc1ccc(C)cc1NC(=O)CSc1nnc(CC(=O)Nc2ccccc2F)n1C,-9.59% (inactive),–
O=C(CN1C(=O)C2C3C=CC(C3)C2C1=O)NCCc1ccccc1Cl (configuration not stated),-9.82% (inactive),–
COc1ccccc1/C=C/C(=O)NC1CC2CCC1C2 (configuration not stated),-20.8% (inactive),–
CCN(CC)c1ccc([N+](=O)[O-])cc1C(=O)O,-14.5% (inactive),–
COc1ccc(Cc2nc(-c3ccccn3)no2)cc1OC,7.04% (inactive),–
O=C(COC(=O)c1cccc(Cl)c1)NC(=O)NCc1ccccc1,5.96% (inactive),–
Cc1oc2cc3oc(=O)ccc3cc2c1C,3.59% (inactive),–
COc1ccc(CNC(=O)Cn2nnc(-c3ccc(S(C)(=O)=O)cc3)n2)cc1,3.37% (inactive),–
Cc1ccc(-c2cc(C(=O)N/N=C/C=C/c3ccco3)c3ccccc3n2)cc1C,–,8.2 µM (active)
CN1CCn2cnc(C(=O)NCC(=O)OC(C)(C)C)c2C1=O,3.77% (inactive),–
Cc1ccc(NC(=O)[C@H](Cc2ccccc2)NC(=O)CC[C@H]2O[C@@H](n3ccc(=O)[nH]c3=O)[C@H](O)[C@@H]2O)cc1C,3.83% (inactive),–
Cc1ccc(Cn2c(=O)n(-c3ccc(C)cc3)c(=O)c3c2c2cc(C)ccc2n3C)cc1,-13.4% (inactive),–
Cc1cc2ncn(CCCCOc3ccccc3)c2cc1C,–,14.6 µM (active)

Compound,"activity change, negative = growth inhibition",Potency
CCN(C(=O)CSc1nnc(-c2ccc(OC(F)F)cc2)n1N)C1CCS(=O)(=O)C1 (configuration not stated),-2.01% (inactive),–
COc1ccc(CCNc2nc3ccc(C)cc3n3cnnc23)cc1OC,–,16.4 µM (active) and 23.1 µM (active)
CC(=O)N1CCC(C(=O)OCc2ccc(Cl)cc2)(c2ccccc2)CC1,–,11.6 µM (active)
COc1ccc(CCNC(=O)COC(=O)/C=C/c2cccs2)cc1OC,-1.02% (inactive),–
CCC(=O)Nc1ccc(C(=O)N2CCN(C(=O)c3ccco3)CC2)cc1,-8.96% (inactive),–
O=C(COC(=O)c1ccncc1)c1ccccc1,-1.61% (inactive),–
Fc1ccc(OCc2nn3c(Cn4nnc5ccccc54)nnc3s2)cc1,-27.8% (inactive),–
CC1CCCCN1S(=O)(=O)c1ccc(S(=O)(=O)N(CC(=O)Nc2ccccc2)Cc2cccs2)cc1 (configuration not stated),–,25.9 µM (active)
COc1ccc(CCN2CC(C(=O)NCCN3CCNC3=O)CCC2=O)cc1 (configuration not stated),20.6% (inactive),–
CCNC(=O)N(CC)C[C@H]1N[C@@](CC)(C(=O)OC)[C@H]2C(=O)N(Cc3ccccc3)C(=O)[C@@H]12,30.1% (inactive),–
NC(=O)C1CCN(C(=O)CC2C(=O)NCCN2Cc2cccc(Oc3ccccc3)c2)CC1 (configuration not stated),8.81% (inactive),–
COc1cc(/C=C/CNC[C@H]2O[C@@H](n3cnc(C(N)=O)n3)[C@H](O)[C@@H]2O)ccc1O,-8.27% (inactive),–
CCC(C(=O)OC)n1cnc2c(oc3ccccc32)c1=O (configuration not stated),8.29% (inactive),–
COc1ccc(CCN(C)C(=O)C2CCCN(Cc3ccc(OC)c(OC)c3)C2)cc1OC (configuration not stated),-13.7% (inactive),–
CNS(=O)(=O)c1ccc2c(c1)[nH]c(=S)n2C,-31.1% (inactive),–
Cc1c(C)n2c(SCC(=O)NC3CCCC3)nnc2[nH]c1=O,-3.76% (inactive),–
CCOc1ccc(NC(=O)CCNC(=O)c2ccc(Br)cc2)cc1,-6.82% (inactive),–
CCOC(=O)C1CCN(C(c2ccc(F)cc2)c2sc3nc(-c4ccco4)nn3c2O)CC1 (configuration not stated),-15.8% (inactive),–
CN(C)c1nc(=Nc2cccc(Cl)c2)ss1,–,0.206 µM (active)
